Test [1] can be described thus: reducers of endogenous Her2 protein level, primary screen, SKBR3 breast tumor cells, AlphaScreen, ATP viability (AID 461;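 active means Her2 level under about 52% in both replicate screens, with viability over 70% of control, limit read from the data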;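 on Her2 level: lower value means less Her2 protein in the cells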;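 on viability: percent of carrier control wells set as 100% viability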). To be noted: 18-24 h, measured here: SKBR3 viability, ATP luminescence, at 10 µM.
The target in test [2] is Receptor tyrosine-protein kinase erbB-2 (Homo sapiens) (UniProt P04626). Described as above. Particulars: 18-24 h, at 10 µM, stronger effect = lower value.
Test [3] in a line: SK-BR-3 cell growth inhibitors, pilot screen, 24 h, human (AID 572;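 active means viability at or below 10% of carrier control in both of two separate runs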;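 further: compound exposure lasted between 18 and 24 h rather than exactly 24 h; 100% = carrier-treated control wells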). Particulars: SK-BR-3 viability, CellTiter-Glo luminescence, at 10 µM, stronger effect = lower value. (In general: In ATP-based viability assays light output follows the ATP content of the culture.)
A short description of test [4]: HUVEC growth inhibition – cell-based, human, primary screen (AID 575;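 active means viability at or below 30% in both replicate assays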;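 further: 100% = median of untreated cell wells with 0.1% DMSO on each plate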). To be noted: HUVEC proliferation, CellTiter-Glo luminescence, 72 h; at 10 µM; stronger effect = lower value.
Test [5] in a line: growth inhibitors of H69AR lung tumor, primary screen, human, duplicate replicates (AID 580).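 Further: 100% = mean luminescence of untreated wells and 0% = no signal.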 Particulars: H69AR lung tumor cells viability, ATP luminescence, 72 h; at 10 µM; stronger effect = lower value.
Test [6] in a line: reversal of MRP1-mediated doxorubicin resistance, pilot screen, H69AR cells, doxorubicin co-treatment (AID 601;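 active means viability loss from added drug above about 55%, and viability with drug at most 40%, in both replicates, limit read from the data, passing the limit was not always enough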). Particulars: CellTiter-Glo, 72 h, at 10 µM; for differential viability (reversal): stronger effect = higher value.
Test [7] can be described thus: 384-well plate pilot, post-Golgi transport modulator project, inhibition of yeast transport mutant growth (AID 636; in the data active means inhibition above about 31%). To be noted: absorbance 615 nm, about 18 h, stronger effect = higher value.
A short description of test [8]: growth suppression of yeast trafficking mutant, preliminary HTS, modulators of trafficking downstream of Golgi apparatus project, 1536-format plate, OD 615 nm (AID 637; in the data active means inhibition above about 30%). Particulars: yeast transport mutant growth, absorbance 615 nm, 18 h; stronger effect = higher value.
A short description of test [9]: OD615 S. cerevisiae growth inhibition, permissive medium, pilot counter-assay, permissive growth control for S. cerevisiae lifespan shortening project (AID 705;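 active means growth inhibition above 25% in both replicates, a cutoff set 3 SD above the mean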). Particulars: OD615, 24 h, at 10 µM, stronger effect = higher value.
A short description of test [10]: Restrictive medium S. cerevisiae growth inhibition, OD615, pilot screen of yeast lifespan reduction project, restrictive growth control (AID 706;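 active means growth inhibition above a set limit, 3 SD over mean compound inhibition, in both replicates, cut at about 43% in these data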;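 further: modified DeaD lifespan yeast strain shifted to restrictive glucose medium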). To be noted: OD615, 48 h, at 10 µM, stronger effect = higher value.
Test [11] can be described thus: viability gain of MRP-1-high H69AR cells under doxorubicin, pilot screen, MRP-1 activator project, CellTiter-Glo, duplicate (AID 807;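 active means viability increase at or above a cutoff of the median across tested compounds plus 3 SD, cut at about 8.5% in these data, passing the limit was not always enough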;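 further: compound pretreatment 18-22 h then 72 h combined with doxorubicin; 0% = doxorubicin alone and 100% = vehicle without doxorubicin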). Particulars: H69AR viability with doxorubicin, CellTiter-Glo luminescence; at 10 µM; stronger effect = higher value.
Test [12] is described as follows: growth suppression of beta-catenin knockout HCT116, pilot screen, human colon tumor cells (AID 823;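 active means cell viability at or below a set limit in both duplicate runs, the limit being the all-compound median minus 4 SD, cut at about 23% in these data, passing the limit was not always enough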;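 further: 0% = wells killed by 20 µM Hyamine and 100% = untreated DMSO cell wells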). To be noted: CellTiter-Glo, 60 h, at 10 µM, stronger effect = lower value.
Test [13] in a line: growth suppression of PTEN-deleted HCT116, pilot screen, cell-based, HCT116 clonal line, CellTiter-Glo (AID 824;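 active means viability at or below 27.92% in each of two runs, the all-compound median minus 4 SD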;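 further: 0% = 20 µM Hyamine control and 100% = vehicle cell control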). Particulars: 60 h, at 10 µM, stronger effect = lower value.
Test [14] in a line: inhibitors of the yeast RAM network, pilot screen, dse1pr::URA3 reporter, 5-FOA selection (AID 869;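 active means inhibition over a set limit, the all-compound mean plus 3 SD, in both replicate runs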;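 further: 0% = DMSO wells with no growth and 100% = 10 µM 1-NA-PP1 with full growth; RAM network block rescues cells from 5-FOA so hits raise OD615 growth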). Particulars: S. cerevisiae dse1pr::URA3 5-FOA growth, OD615, 2 d; at 10 µM; stronger effect = higher value; strain carries analog-sensitive mutant Cbk1 kinase.
Test [15] in a line: RAM signaling pathway blockade in yeast – S. cerevisiae, Pdr1DBD-CYC8 efflux-inhibited sensitized strain, primary screen (AID 1298;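 active means RAM network inhibition above 8.4% in each of two replicates, 3 SD over the compound average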;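 further: 0% = DMSO untreated cells without growth and 100% = 10 µM 1-NA-PP1 full growth; higher means more yeast growth rescued from 5-FOA killing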). Particulars: S. cerevisiae cbk1-as DSE1-URA3 strain, 5-FOA growth OD615, 2 d; at 50 µM; stronger effect = higher value.
The mark [16] stands for this setting: H69AR cells + 2 uM doxorubicin, measured here: viability with 2 uM doxorubicin, stronger effect = lower value.
The mark [17] stands for this setting: H69AR cells, compound alone cytotoxicity.

Each structure is given as a SMILES string. Results filed as inconclusive are left out. Activity calls are given as the source filed them.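 How the source made its calls, unless noted: active means viability at or under a set limit in both replicates, limit being median viability minus 3 SD (cut at about 48% in these data, passing the limit was not always enough); inconclusive means at or under the limit in just one replicate; inactive means at or above the limit in both replicates.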

Sequence of Receptor tyrosine-protein kinase erbB-2 (Homo sapiens) (P04626 whole entry, looked up): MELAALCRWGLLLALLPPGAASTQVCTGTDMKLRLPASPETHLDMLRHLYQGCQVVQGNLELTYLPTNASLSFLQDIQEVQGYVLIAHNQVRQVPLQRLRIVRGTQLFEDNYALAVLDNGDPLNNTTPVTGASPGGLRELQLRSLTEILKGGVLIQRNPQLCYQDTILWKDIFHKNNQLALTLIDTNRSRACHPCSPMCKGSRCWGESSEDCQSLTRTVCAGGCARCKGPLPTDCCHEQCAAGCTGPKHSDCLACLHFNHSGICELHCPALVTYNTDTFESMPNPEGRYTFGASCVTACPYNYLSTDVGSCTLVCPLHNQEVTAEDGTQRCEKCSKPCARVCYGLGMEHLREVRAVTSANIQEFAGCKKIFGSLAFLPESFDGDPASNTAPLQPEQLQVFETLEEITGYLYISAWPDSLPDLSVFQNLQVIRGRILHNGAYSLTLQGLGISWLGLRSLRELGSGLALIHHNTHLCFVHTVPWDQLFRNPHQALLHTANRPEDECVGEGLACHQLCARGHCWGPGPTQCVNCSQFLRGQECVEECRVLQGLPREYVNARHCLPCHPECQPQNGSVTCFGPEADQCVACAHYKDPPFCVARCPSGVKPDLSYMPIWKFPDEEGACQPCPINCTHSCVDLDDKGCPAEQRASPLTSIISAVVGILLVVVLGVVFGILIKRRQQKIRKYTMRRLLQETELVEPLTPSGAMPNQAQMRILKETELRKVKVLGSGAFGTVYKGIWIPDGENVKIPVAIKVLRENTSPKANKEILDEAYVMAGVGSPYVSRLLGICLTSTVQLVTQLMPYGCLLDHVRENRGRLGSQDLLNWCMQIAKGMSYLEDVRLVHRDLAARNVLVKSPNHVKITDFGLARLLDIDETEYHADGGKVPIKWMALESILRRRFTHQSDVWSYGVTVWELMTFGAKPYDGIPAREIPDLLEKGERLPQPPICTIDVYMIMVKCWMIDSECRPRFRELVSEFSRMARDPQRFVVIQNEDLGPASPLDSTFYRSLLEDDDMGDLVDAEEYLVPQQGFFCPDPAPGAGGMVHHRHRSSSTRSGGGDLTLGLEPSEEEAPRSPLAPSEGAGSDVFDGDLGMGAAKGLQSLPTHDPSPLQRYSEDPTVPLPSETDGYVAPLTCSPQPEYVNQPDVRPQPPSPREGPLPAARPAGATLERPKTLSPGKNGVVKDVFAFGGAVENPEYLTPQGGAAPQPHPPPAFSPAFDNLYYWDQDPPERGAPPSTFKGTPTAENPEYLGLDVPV

With `COCCOC(=O)C1=C(C)OC(N)=C(C#N)C1c1ccc2c(c1)OCO2` (stereo not drawn), the viability in test [1] is 98%; in [3] it was 98% (inactive); in test [4], 93.7% (inactive); in test [5], 84.8% (inactive); in test [6] (setting [16]) it was 79.8%; in test [6] (setting [17]) it was 84.8%. Besides, the viability was 106% (inactive) in [12] and 105% (inactive) in [13]. For the same compound, the Her2 level in test [2] is 91.5% (inactive). Moreover, the differential viability (reversal) in test [6] (H69AR cells + 2 uM doxorubicin) is 4.96% (inactive). In addition, the inhibition in test [7] is -3.12% (inactive); in [8], -7.5% (inactive); in test [14], 0.465% (inactive). Also, the growth inhibition in test [9] was 2.33% (inactive); in [10], -2.95% (inactive). For the same compound, the viability increase in test [11] was -1.47% (inactive). In addition, the RAM network inhibition in [15] is 3.07% (inactive).
With `CS(=O)(=O)N(Cc1ccco1)CC(O)Cn1c2ccccc2c2ccccc21` (stereo not drawn), the viability in test [1] was 93.5%; in [3], 93.5% (inactive); in test [4], 76.8% (inactive); in test [5], 80.5% (inactive); in [6] (setting [16]), 83.4%; in test [6] (setting [17]), 80.5%. Besides, the viability was 72.2% (inactive) in test [12] and 74.5% (inactive) in test [13]. Further, the Her2 level in test [2] is 71.5% (inactive). Further, the differential viability (reversal) in [6] (H69AR cells + 2 uM doxorubicin) is -2.92% (inactive). Besides, the inhibition in [7] is -3.9% (inactive); in test [8], -4.5% (inactive); in test [14], 1.9% (inactive). Moreover, the results for the growth inhibition in [9] and in test [10] were -6.72% (inactive) and -1.61% (inactive), respectively. Besides, the viability increase in [11] is -4.51% (inactive). Besides, the RAM network inhibition in test [15] was 1.64% (inactive).
For the compound `O=C(O)c1ccc2c(c1)C(=O)N(c1ccc(Cl)cn1)C2=O`, the viability in [1] was 98%; in test [3], 98% (inactive); in test [4], 105% (inactive); in test [5] it was 87.2% (inactive); in test [6] (setting [16]) it was 88.2%; in [6] (setting [17]) it was 87.2%. For the same compound, the viability in test [12] was 102% (inactive); in test [13] it was 96.2% (inactive). Further, the Her2 level in [2] was 111% (inactive). For the same compound, the differential viability (reversal) in test [6] (H69AR cells + 2 uM doxorubicin) was -0.91% (inactive). The inhibition was -5.47% (inactive) in [7], 0.33% (inactive) in [8] and 1.22% (inactive) in [14]. The growth inhibition in test [9] is -12.8% (inactive); in [10], -10.8% (inactive). Besides, the viability increase in test [11] is -2.33% (inactive). In addition, in test [15], the RAM network inhibition was -0.74% (inactive).
For the compound `COc1ccccc1S(=O)(=O)Cc1ccc(C(=O)N2CCOCC2)o1`, the viability in test [1] is 113%; in [3], 113% (inactive); in test [4] it was 105% (inactive); in test [5] it was 87.6% (inactive); in test [6] (setting [16]), 92.7%; in test [6] (setting [17]), 87.6%. For the same compound, the viability is 106% (inactive) in test [12] and 97.9% (inactive) in test [13]. Also, the Her2 level in test [2] is 98.5% (inactive). For the same compound, in test [6] (H69AR cells + 2 uM doxorubicin), the differential viability (reversal) is -5.08% (inactive). Besides, the inhibition in test [7] is -2.13% (inactive); in test [8] it was 3.5% (inactive); in [14], 1.65% (inactive). Further, the growth inhibition in test [9] is 1.17% (inactive); in [10], -2.13% (inactive). In addition, the viability increase in [11] is -2.08% (inactive). Further, the RAM network inhibition in [15] was 0.78% (inactive).
Consider `COC(=O)Cn1c(CN2CCOCC2)nc2c1c(=O)n(C)c(=O)n2C`, for which the viability in test [1] was 81.5%; in [3], 81.5% (inactive); in test [4], 89.2% (inactive); in [5], 99.8% (inactive); in test [6] (setting [16]), 94%; in test [6] (setting [17]), 99.8%. The viability in test [12] was 104% (inactive); in test [13], 96.7% (inactive). The Her2 level in test [2] is 86.5% (inactive). In addition, in test [6] (H69AR cells + 2 uM doxorubicin), the differential viability (reversal) was 5.79% (inactive). In addition, the inhibition is -4% (inactive) in test [7], -2% (inactive) in test [8] and 1.2% (inactive) in test [14]. Further, the figures for the growth inhibition in test [9] and in test [10] were -0.42% (inactive) and 1.05% (inactive), respectively. Further, in [11], the viability increase was -0.73% (inactive). The RAM network inhibition in [15] was -1.44% (inactive).
Take `COc1ccc(-c2[nH]c(-c3cccc(OC)c3)nc2SCC(=O)NCc2ccco2)cc1`: the viability in [1] is 95.5%; in [3] it was 95.5% (inactive); in test [4], 62.5% (inactive); in test [5] it was 71% (inactive); in test [6] (setting [16]) it was 73.4%; in test [6] (setting [17]), 71%. Besides, the figures for the viability in test [12] and in test [13] were 93.3% (inactive) and 90.3% (inactive), respectively. The Her2 level in test [2] was 85.5% (inactive). In [6] (H69AR cells + 2 uM doxorubicin), the differential viability (reversal) is -2.42% (inactive). Moreover, the values for the inhibition in test [7], in test [8] and in test [14] were -2.67% (inactive), -0.33% (inactive) and 1.09% (inactive), respectively. The growth inhibition was -9.19% (inactive) in test [9] and 1.65% (inactive) in test [10]. The viability increase in test [11] was -4.56% (inactive). Besides, the RAM network inhibition in test [15] was 11.2% (inactive).
With `CCCN1CCN(CCCNC(=O)Cn2ncc3c4ccccc4n(C)c3c2=O)CC1`, the viability in test [1] was 99%; in test [3], 99% (inactive); in test [4], 101% (inactive); in test [5], 102% (inactive); in [6] (setting [16]), 96.8%; in test [6] (setting [17]), 102%. The results for the viability in [12] and in test [13] were 96.7% (inactive) and 95.8% (inactive), respectively. The Her2 level in [2] is 120% (inactive). In addition, the differential viability (reversal) in test [6] (H69AR cells + 2 uM doxorubicin) was 5.29% (inactive). In addition, the inhibition in [7] is 0.9% (inactive); in test [8] it was 5.17% (inactive); in test [14], 1.89% (inactive). Further, the growth inhibition is 4.22% (inactive) in [9] and -10.6% (inactive) in test [10]. Besides, in test [11], the viability increase is -1.73% (inactive). The RAM network inhibition in test [15] was -0.33% (inactive).
`O=C(c1ccc2c(c1)OCCO2)N1CCCCC1`: the viability in test [1] was 117%; in test [3], 117% (inactive); in test [4], 91.8% (inactive); in test [5] it was 101% (inactive); in test [6] (setting [16]), 102%; in [6] (setting [17]), 101%. The values for the viability in [12] and in [13] were 97.2% (inactive) and 97.4% (inactive), respectively. Further, the Her2 level in test [2] was 97% (inactive). Moreover, the differential viability (reversal) in test [6] (H69AR cells + 2 uM doxorubicin) is -1.2% (inactive). Further, the inhibition in [7] is -0.91% (inactive); in test [8], 0.17% (inactive); in test [14], 0.88% (inactive). Also, the figures for the growth inhibition in test [9] and in [10] were 3.7% (inactive) and 6.82% (inactive), respectively. In test [11], the viability increase was -1.22% (inactive). The RAM network inhibition in [15] was 5.28% (inactive).
In the case of `O=C(Cn1nc(Cc2cccnc2)c2ccccc2c1=O)Nc1ccc2c(c1)OCO2`, the viability in test [1] was 87%; in [3] it was 87% (inactive); in test [4], 84.5% (inactive); in [5], 85.2% (inactive); in test [6] (setting [16]), 76.2%; in test [6] (setting [17]), 85.2%. Besides, the viability is 99% (inactive) in test [12] and 106% (inactive) in test [13]. Further, the Her2 level in [2] was 96.5% (inactive). Moreover, the differential viability (reversal) in [6] (H69AR cells + 2 uM doxorubicin) was 9.09% (inactive). Moreover, the inhibition in test [7] was -4.8% (inactive); in [8], -0.67% (inactive); in test [14], 0.975% (inactive). The growth inhibition in test [9] is 0.565% (inactive); in [10], 7.93% (inactive). Also, the viability increase in test [11] is 2.16% (inactive). The RAM network inhibition in test [15] was 2.81% (inactive).

Broadly, the viability is a read-out of living cells in per cent, often relative to untreated cells. As usually defined, the inhibition is the change of the read-out against control, counted positive when it falls.

Source of the values: PubChem BioAssay.
